# NSD2 HMT inh – NSD2 histone methyltransferase inhibitors, primary screen, biochemical, AlphaScreen, single concentration, set 2. NSD2 peptide methylation, 120 min. Histone-lysine N-methyltransferase NSD2 (Homo sapiens), O96028. 0.54% of 310,000 active. AID 743445, 2014. inhibition, % at 12.5 µM; in the data active = inhibition above about 50%
# CDK5 p35 inh – inhibitors of human CDK5/p35 kinase, primary screen, biochemical, single concentration; Recombinant CDK5/p35, ADP-Glo luminescence, 60 min; inhibition, % at 10 µM; 0.01% of 330,000 active;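 active = highest replicate inhibition of at least 50% and at least 75% of replicates reaching 50%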;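 also: plate controls were DMSO neutral control for no effect and GW8510 at 10 µM for full effect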
# SUMO Mot1 rescue – yeast Mot1-301 growth rescue at high temperature, primary screen, SUMOylation pathway inhibitor project, S. cerevisiae, ATP luminescence, 38.5C; S. cerevisiae Mot1-301 growth rescue; percent above DMSO median, 100 means doubled; growth rescue, % at 18.8 µM; 1% of 320,000 active; AID 2716, 2010;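 active = every valid replicate shows activation above 250% relative to neutral control wells; inactive = the rest, any valid replicate at or below 250%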;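 also: OY570 slx delta 5 strain wells were the positive control but not used for scaling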
# Casp6 inh – human caspase-6 inhibitors, primary screen, biochemical, VEID-R110 fluorescence, single point, set 2. purified caspase-6, Z-VEID-R110 cleavage fluorescence. 0.53% of 350,000 active. inhibition, % at 12.5 µM. P55212;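 active = mean inhibition across replicates at least about 35%, with every replicate also reaching that limit, limit read from the data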;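 also: 0% = median of neutral control wells and 100% = no fluorescence left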
# Target sequence (P55212 24-179 limits assumed): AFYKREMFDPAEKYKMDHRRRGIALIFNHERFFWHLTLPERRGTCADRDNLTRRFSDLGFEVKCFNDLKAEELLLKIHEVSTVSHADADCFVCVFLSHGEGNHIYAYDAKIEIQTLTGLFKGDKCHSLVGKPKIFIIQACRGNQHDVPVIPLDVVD
# Target sequence (P55212 194-293 limits assumed): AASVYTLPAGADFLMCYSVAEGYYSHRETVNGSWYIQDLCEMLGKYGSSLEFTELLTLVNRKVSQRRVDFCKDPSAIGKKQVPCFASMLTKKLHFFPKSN
# ALR inh – inhibitors of human ALR sulfhydryl oxidase, primary screen, biochemical, H2O2 detection, HRP-luminol luminescence, single point. FAD-linked sulfhydryl oxidase ALR (Homo sapiens), P55789. purified ALR, DTT oxidation. inhibition, % (no concentration beside the values). 3.8% of 290,000 active;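 active = mean replicate inhibition above about 79%, with every replicate also reaching it, limit read from the data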
# Target sequence (P55789 whole entry, looked up): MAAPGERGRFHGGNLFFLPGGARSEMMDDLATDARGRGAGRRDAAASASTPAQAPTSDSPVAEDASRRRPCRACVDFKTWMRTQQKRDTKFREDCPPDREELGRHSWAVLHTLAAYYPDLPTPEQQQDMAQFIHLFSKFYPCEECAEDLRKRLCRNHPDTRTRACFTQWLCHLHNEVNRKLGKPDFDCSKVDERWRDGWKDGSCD
# Glyco luc inh – increase of ERlucT glycosylation luciferase signal, primary screen, N-linked glycosylation inhibitor project, D54 ERlucT cells, luminescence, set 2. D54 ERlucT glycosylation luciferase reporter, 24 h; percent of 100 nM tunicamycin response. AID 588692, 2011. 0.23% of 360,000 active. reporter increase, % at 12.5 µM;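 active = mean luciferase reporter signal, scaled so untreated is 0 and the glycosylation-blocking control 100, at or above a set limit in every replicate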;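 also: luciferase carries N-glycosylation sites so blocking glycosylation raises the light; 0% = median of neutral control wells and 100% = median of 100 nM tunicamycin wells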
# * marks the source's active call; other numbers are inactive results; . = no result shown; ! = not active in a repeat. An excerpt weighted towards active compounds, which were near 3.9% of everything screened.
SMILES,NSD2 HMT inh,CDK5 p35 inh,SUMO Mot1 rescue,Casp6 inh,ALR inh,Glyco luc inh
O=c1[nH]c(=S)n(CCC2=CCCCC2)c(O)c1/C=N/Nc1ccccc1,-10,-2,6,2,97*,-1
Oc1ccc(/C=N/NP(=S)(c2ccccc2)c2ccccc2)cc1O,23,0,-6,30,99*,-1
CCOC(=O)c1c(/N=C/c2c(O)n(-c3cccc(C)c3)c(=O)[nH]c2=O)sc2c1CCCC2,4,0,14,.,2,1
COc1ccc2[nH]cc(C3=CCNCC3)c2c1,.,.,-5,.,97*,.
ClCCOCCCl,.,-1,144,1,-2,85*
COc1cccc(N2C(=O)NC(=O)/C(=C/c3ccc([N+](=O)[O-])s3)C2=O)c1,28,-15,58,47*,-5,2
CN1CCC2(CC1)C(C#N)=C(N)NC(S)=C2C#N,46,0,16,47*!,-22,1
CNCCc1ccc(O)c(O)c1,.,1,-15,-13,97*,1
O=C(NC1CCCCC1)Oc1cc2oc(=O)sc2cc1Cl,67*,0,-12,14,92*,1
COC(=O)[C@@H]1[C@@H](CO)[C@@H]2Cn3c(ccc(C4=CCCC4)c3=O)[C@H]1N2C(=O)CC1CC1,.,.,.,4,.,.
CCOc1ccccc1-n1c(O)c(C=Nc2ccc(N(CC)CC)cc2)c(=O)[nH]c1=O,-3,0,5,.,70,29*
Cc1cc(C)cc(N2C(=O)NC(=O)/C(=C\c3cccn3-c3ccccc3)C2=O)c1,26,1,-12,.,51,11
N#Cc1ccc(-c2ccc([C@H]3[C@H](CO)N4CCCCN(C(=O)Cc5ccccc5)C[C@@H]34)cc2)cc1,.,.,.,-4,.,.
CCc1ccccc1NC(=O)CSc1nnc([C@@H](N)Cc2c[nH]c3ccccc23)o1,-3,4,-1,.,3,0
O=C(Cn1ncc2ccsc2c1=O)N1CCC2(CC1)OCCO2,42,0,2,-1,-6,0
COc1cc(/C=C/C(=O)c2c(O)n(CCc3ccccc3)c(=O)[nH]c2=O)ccc1O,1,0,105,14,97*,-2
CCN(CC)c1ccc(CC2C(=O)N(C)C(=O)N(C)C2=O)cc1,.,0,6,.,99*,-2
CN(C)P1(N(C)C)=Nc2c(c(N)nn2C)C(c2ccccc2)=N1,-1,2,-6,1,86*,2
Oc1ccc(C2=CCNCC2)cc1O,.,0,-19,-1,99*,0
COc1ccc2[nH]cc(CCN=C(N)N)c2c1,-1,0,245,-3,11,0
COC(=O)[C@@H]1[C@@H](CO)[C@@H]2Cn3c(ccc(-c4cccc(F)c4)c3=O)[C@H]1N2C(=O)CC1CC1,.,.,.,-2,.,.
CNC(C)Cc1ccccc1Sc1ccc(O)cc1 (stereo unspecified),33,3,76,.,99*,-5
Cc1cccc(N2C(=O)NC(=O)/C(=C\c3ccc(N4CCOCC4)cc3)C2=O)c1,7,-1,-17,2,27,1
Cc1cc(N=Nc2ccccc2C)ccc1N,.,1,73,-1,86*,-2
Nc1nonc1C(=O)N/N=C/c1ccc([N+](=O)[O-])o1,8,-1,16,.,-21,30*
SMILES,NSD2 HMT inh,CDK5 p35 inh,SUMO Mot1 rescue,Casp6 inh,ALR inh,Glyco luc inh
COC(=O)[C@@H]1[C@@H](CO)[C@@H]2Cn3c(ccc(-c4ccncc4)c3=O)[C@H]1N2S(=O)(=O)c1ccccc1C,.,.,.,0,.,.
C=CCn1c(O)c(/C=N/NC(=O)CCCC)c(=O)[nH]c1=S,-1,-1,11,6,90*,1
CSc1ccc(C(=O)C2CCCN(Cc3cnc(SC)nc3)C2)cc1 (stereo unspecified),4,0,305*,2,-3,-1
CCc1ccc(N2C(=O)NC(=O)/C(=C/c3cccn3CCOc3ccc(C)cc3)C2=O)cc1,6,-1,-1,10,-1,7
CC=Cc1ccc2n(c1=O)C[C@H]1[C@H](CO)[C@@H](C(=O)OC)[C@@H]2N1C(=O)CC (mixture of isomers),.,.,.,0,.,.
CCN(CC)c1ccccc1,.,-1,-26,1,-3,0
O=C(Cc1ccccn1)N1CC2(C1)[C@@H](c1ccccc1)[C@@H](CO)N2Cc1ccccn1,.,.,.,0,.,.
Nc1cc(Cl)c2nonc2c1[N+](=O)[O-],9,0,-9,.,97*,3
CC(Cc1ccccc1)NC(=O)Cc1ccc(N(C)C)cc1 (stereo unspecified),-2,-1,10,2,99*,1
CC(=O)N1[C@@H]2c3ccc(-c4cccc(C(=O)N(C)C)c4)c(=O)n3C[C@H]1[C@H](CO)[C@H]2C(=O)O,.,.,.,0,.,.
COC(=O)[C@H]1[C@H](CO)[C@H]2Cn3c(cccc3=O)[C@@H]1N2Cc1nccs1,.,.,.,-1,.,.
CC(=O)Nc1ccc(C(=O)OCC(=O)Nc2ccc(Cl)cc2C(=O)c2ccccc2)cc1,-1,0,-5,.,0,1
CCOc1cc(C=O)ccc1O,.,4,.,1,.,2
CC12CC[C@H]3[C@@H](CCC4(O)C[C@H](O)CCC34/C=N/NC(=O)c3ccccc3F)C1(O)CCC2C1=CC(=O)OC1 (stereo partly specified),0,-3,8,0,-7,12
ClC1C(Cl)C(Cl)C(Cl)C(Cl)C1Cl (stereo unspecified),.,-1,331*!,-1,-17,2
O=C(O)[C@@H]1[C@@H](CO)[C@@H]2Cn3c(ccc(-c4ccccc4)c3=O)[C@H]1N2CC1CCCCC1,.,.,.,-3,.,.

# High-throughput results as filed in PubChem.
